The assay deals with furin, P09958. The assay is described as follows: furin cleavage Z-score vs untreated control; higher = more cleavage, active = 3.5 or more, inactive = 1 or less, 8 variable residues between constant flanks. In a few lines: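 Purified furin digested bead-held 8-mer peptide–cDNA fusions at 1:10 enzyme:substrate in 0.01 ml of 50 mM HEPES pH 7.5 with CaCl2 and NaCl for 7.5, 15 or 30 min. The cleavage Z-score compares sequencing counts of released DNA with furin-free reactions on a log scale, with lowess adjustment and median absolute deviation scaling.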

The list shows a part of the results. The true hit rate is not given.

Chain of furin, P09958 (P09958 whole entry, the tested form may be a part): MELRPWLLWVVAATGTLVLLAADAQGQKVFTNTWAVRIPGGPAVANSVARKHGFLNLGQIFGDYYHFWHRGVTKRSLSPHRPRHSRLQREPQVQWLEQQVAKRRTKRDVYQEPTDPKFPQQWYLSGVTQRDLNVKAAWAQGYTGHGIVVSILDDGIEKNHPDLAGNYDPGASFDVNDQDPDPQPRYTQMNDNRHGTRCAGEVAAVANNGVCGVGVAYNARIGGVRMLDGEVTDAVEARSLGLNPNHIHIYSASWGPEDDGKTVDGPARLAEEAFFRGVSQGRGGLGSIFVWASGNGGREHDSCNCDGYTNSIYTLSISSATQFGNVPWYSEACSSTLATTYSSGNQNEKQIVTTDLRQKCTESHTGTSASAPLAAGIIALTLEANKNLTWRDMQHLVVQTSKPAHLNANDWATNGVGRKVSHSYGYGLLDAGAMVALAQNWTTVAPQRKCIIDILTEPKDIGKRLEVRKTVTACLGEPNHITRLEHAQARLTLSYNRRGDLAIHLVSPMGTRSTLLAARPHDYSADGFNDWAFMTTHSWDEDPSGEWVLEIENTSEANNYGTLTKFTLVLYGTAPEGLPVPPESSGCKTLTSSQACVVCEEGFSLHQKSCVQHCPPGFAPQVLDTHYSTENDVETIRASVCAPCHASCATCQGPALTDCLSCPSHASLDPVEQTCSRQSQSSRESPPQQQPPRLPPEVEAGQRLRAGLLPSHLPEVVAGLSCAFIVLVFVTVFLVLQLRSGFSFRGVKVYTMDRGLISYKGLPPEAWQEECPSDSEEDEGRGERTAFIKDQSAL

On to CAMEECSQVLAGNASASA [HC1750], for which the “furin cleavage Z-score” value (7.5 min) was found to be 1.44, the “furin cleavage Z-score” value (15 min) is -0.739 (inactive) and the “furin cleavage Z-score” value (30 min) worked out at 1.26.

Regarding CAVPERCRRQAGNASASA [FS-1580], the “furin cleavage Z-score” value reads like this: (7.5 min) 6.62 (active); (15 min) 9.1 (active); (30 min) 6.98 (active).

As to CACSTRVRRQAGNASASA [FS-120], the “furin cleavage Z-score” value is 11 (active) (7.5 min), 8.81 (active) (15 min) and 7.5 (active) (30 min).

As to CAVPYFVRVQAGNASASA [HC615], the “furin cleavage Z-score” value (7.5 min) was -1.87 (inactive), the “furin cleavage Z-score” value (15 min) was 0.165 (inactive) and the “furin cleavage Z-score” value (30 min) is -0.325 (inactive).

For the sequence CALPKRVRRQAGNASASA [FS-1029], the “furin cleavage Z-score” value is 11.3 (active) (7.5 min), 12.3 (active) (15 min) and 8.74 (active) (30 min).

Turning to CALPYLVAYQAGNASASA [HC952], the “furin cleavage Z-score” value by setting is: (7.5 min) 0.718 (inactive); (15 min) -1.65 (inactive); (30 min) -1.41 (inactive).

As to CAVGDLCGSVAGNASASA [HC299], the “furin cleavage Z-score” value by setting is: (7.5 min) -0.438 (inactive); (15 min) -0.375 (inactive); (30 min) 1.2.

For CAFLTRVEAQAGNASASA [HC585], the “furin cleavage Z-score” value reads like this: (7.5 min) -0.981 (inactive); (15 min) 1.44; (30 min) -1 (inactive).

In the case of CATTPCSPSWAGNASASA [HC1899], the “furin cleavage Z-score” value (7.5 min) is 0.637 (inactive), the “furin cleavage Z-score” value (15 min) is 0.489 (inactive) and the “furin cleavage Z-score” value (30 min) was -0.787 (inactive).

For CAPEFFTELDAGNASASA [HC1220], the “furin cleavage Z-score” value reads like this: (7.5 min) -0.864 (inactive); (15 min) -0.533 (inactive); (30 min) -1.32 (inactive).

For CAAVQRVPRDAGNASASA [FS-1312], the “furin cleavage Z-score” value is, setting by setting: (7.5 min) 6.89 (active); (15 min) 6.58 (active); (30 min) 5.33 (active).

With CALQERVPRDAGNASASA [FS-1366], the “furin cleavage Z-score” value was 7.28 (active) (7.5 min), 7.82 (active) (15 min) and 7.62 (active) (30 min).

As to CAQRQPFPRDAGNASASA [FS-951], the “furin cleavage Z-score” value was 0.0863 (inactive) (7.5 min), 0.099 (inactive) (15 min) and -1.03 (inactive) (30 min).

With CAFVQRVFRDAGNASASA [FS-776], the “furin cleavage Z-score” value (7.5 min) is -0.109 (inactive), the “furin cleavage Z-score” value (15 min) was -0.244 (inactive) and the “furin cleavage Z-score” value (30 min) is 0.515 (inactive).

Regarding CAVVCCWMSYAGNASASA [HC107], the “furin cleavage Z-score” value (7.5 min) was -0.895 (inactive), the “furin cleavage Z-score” value (15 min) is 0.873 (inactive) and the “furin cleavage Z-score” value (30 min) was -1.73 (inactive).

On to CASQPCSAHLAGNASASA [HC2502], for which the “furin cleavage Z-score” value by setting is: (7.5 min) -0.0566 (inactive); (15 min) 0.435 (inactive); (30 min) 0.0846 (inactive).

With CARARRGPSPAGNASASA [FS-2131], the “furin cleavage Z-score” value runs as follows: (7.5 min) -1.25 (inactive); (15 min) -0.123 (inactive); (30 min) -0.828 (inactive).

In the case of CARARRDHFSAGNASASA [FS-2642], the “furin cleavage Z-score” value is, setting by setting: (7.5 min) 1.38; (15 min) 1.33; (30 min) 3.76 (active).

Regarding CARHYKSASPAGNASASA [FS-1718], the “furin cleavage Z-score” value (7.5 min) was -1.62 (inactive), the “furin cleavage Z-score” value (15 min) was -1.27 (inactive) and the “furin cleavage Z-score” value (30 min) was -1.9 (inactive).

CARARRGLRGAGNASASA [FS-1817]: the “furin cleavage Z-score” value (7.5 min) turned out to be 1.71, the “furin cleavage Z-score” value (15 min) is 0.637 (inactive) and the “furin cleavage Z-score” value (30 min) amounted to 3.32.

For CARARRGTSGAGNASASA [FS-2646], the “furin cleavage Z-score” value reads like this: (7.5 min) 3.84 (active); (15 min) 5.25 (active); (30 min) 5.55 (active).

As to CARARRDAGPAGNASASA [FS-3150], the “furin cleavage Z-score” value by setting is: (7.5 min) 10.1 (active); (15 min) 11.6 (active); (30 min) 7.77 (active).

For CARARRSASPAGNASASA [FS-2481], the “furin cleavage Z-score” value reads like this: (7.5 min) 8.11 (active); (15 min) 8.29 (active); (30 min) 5.23 (active).

As for CARARRGGGSAGNASASA [FS-2645], the “furin cleavage Z-score” value by setting is: (7.5 min) -0.34 (inactive); (15 min) -0.574 (inactive); (30 min) 0.0356 (inactive).

As for CANTPCSAHLAGNASASA [HC2481], the “furin cleavage Z-score” value (7.5 min) was -0.479 (inactive), the “furin cleavage Z-score” value (15 min) is -0.245 (inactive) and the “furin cleavage Z-score” value (30 min) was 0.352 (inactive).

In the case of CAMEECSWHLAGNASASA [HC1728], the “furin cleavage Z-score” value by setting is: (7.5 min) -0.727 (inactive); (15 min) 1.63; (30 min) 1.16.

With CAGNASRCWVAGNASASA [HC277], the “furin cleavage Z-score” value reads like this: (7.5 min) -0.19 (inactive); (15 min) 0.165 (inactive); (30 min) -0.828 (inactive).

Take CARARRGVEVAGNASASA [FS-2647]: the “furin cleavage Z-score” value (7.5 min) is 4.52 (active), the “furin cleavage Z-score” value (15 min) is 5.87 (active) and the “furin cleavage Z-score” value (30 min) was 6.09 (active).

For the sequence CAQLPCEPEPAGNASASA [HC1240], the “furin cleavage Z-score” value is 0.775 (inactive) (7.5 min), -0.524 (inactive) (15 min) and -0.783 (inactive) (30 min).

Turning to CAFFSVLIARAGNASASA [HC1585], the “furin cleavage Z-score” value runs as follows: (7.5 min) -2.48 (inactive); (15 min) -0.777 (inactive); (30 min) -0.815 (inactive).

Consider CAYLLPRRGPAGNASASA [HC178], for which the “furin cleavage Z-score” value (7.5 min) was -0.496 (inactive), the “furin cleavage Z-score” value (15 min) is -0.768 (inactive) and the “furin cleavage Z-score” value (30 min) is -0.313 (inactive).

For CAYLLRRRRNAGNASASA [FS-1620], the “furin cleavage Z-score” value reads like this: (7.5 min) 5.7 (active); (15 min) 4.73 (active); (30 min) 3.09.

As to CAHLSRRRRNAGNASASA [FS-1007], the “furin cleavage Z-score” value was 11.1 (active) (7.5 min), 9.66 (active) (15 min) and 7.89 (active) (30 min).

Consider CAECTTPCSGAGNASASA [HC1144], for which the “furin cleavage Z-score” value runs as follows: (7.5 min) -0.495 (inactive); (15 min) -0.922 (inactive); (30 min) -0.582 (inactive).

For the sequence CAEVVTSTRVAGNASASA [HC2233], the “furin cleavage Z-score” value by setting is: (7.5 min) -0.495 (inactive); (15 min) 0.515 (inactive); (30 min) -0.63 (inactive).

Turning to CAAIIPDREVAGNASASA [HC1007], the “furin cleavage Z-score” value is -0.132 (inactive) (7.5 min), -0.083 (inactive) (15 min) and -0.0846 (inactive) (30 min).

For CARSVRKVIVAGNASASA [FS-3099], the “furin cleavage Z-score” value is, setting by setting: (7.5 min) 0.811 (inactive); (15 min) -1.26 (inactive); (30 min) 0.845 (inactive).

Turning to CAAIGRSRRVAGNASASA [FS-114], the “furin cleavage Z-score” value was 2.54 (7.5 min), 1.95 (15 min) and 4.65 (active) (30 min).

CAATSRKRRVAGNASASA [FS-1311]: the “furin cleavage Z-score” value by setting is: (7.5 min) 7.4 (active); (15 min) 11 (active); (30 min) 9.97 (active).

Regarding CAKSVRKRRVAGNASASA [FS-603], the “furin cleavage Z-score” value is 10.7 (active) (7.5 min), 11.6 (active) (15 min) and 9.56 (active) (30 min).

As to CALSARRFRVAGNASASA [FS-1371], the “furin cleavage Z-score” value reads like this: (7.5 min) 0.442 (inactive); (15 min) -0.766 (inactive); (30 min) 0.226 (inactive).

For CAITSCSSNVAGNASASA [HC1552], the “furin cleavage Z-score” value reads like this: (7.5 min) 0.153 (inactive); (15 min) 0.128 (inactive); (30 min) 0.563 (inactive).

For the sequence CADDDKIVGGAGNASASA [EK7], the “furin cleavage Z-score” value was -1.75 (inactive) (7.5 min), -1.15 (inactive) (15 min) and -0.908 (inactive) (30 min).

Source of the values: the supplement of paper PMC3545927.
